# Results taken from PubChem BioAssay (NCATS).
# Records with an inconclusive call do not appear. Entries that show only a call come without a potency. Unmarked numbers belong to inactive results. The source made the active and inactive calls. Calls come from the whole dose curve; as a rule, active = well fitted inhibition curve with a large enough effect; inconclusive = small, poorly fitted or top-dose-only effect; inactive = no such curve, though single readings can be large or run the other way. Where a SMILES comes first, the peptide text is derived from it. [ ]: non-standard residue; d: D form. PhLac = O=C(O)[CH](O)Cc1ccccc1; NMeV = CN[CH](C(=O)O)C(C)C
# Experiment: Primary fluorescence-based thiol-reactive (MSTI) qHTS assay for identification of artifact compounds. (AID 1845221); note: nearly all actives have a fitted effect of over 65% in size;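 for activity change, negative = thiol reactive: thiol-reactive compounds lower the probe fluorescence signal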
# Conditions: MSTI thiol-reactivity probe, 1 h; series mostly up to 53.8 µM
# Outline: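 First, 4 uM MSTI in 2% DMSO/PBS pH 7.4 was dispensed; next, compounds were added; then plates sat 1 h at room temperature without light. Finally, emission at 598 nm was recorded.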
# Potency is the fitted concentration of half-maximal effect.
SMILES,"activity change, negative = thiol reactive",Potency
CC[C@H](/C=C/[C@@H](C)[C@H]1CC[C@H]2[C@@H]3CC=C4C[C@@H](O)CC[C@]4(C)[C@H]3CC[C@]12C)C(C)C,-7.95% [at 6.41 µM],
c1ccc(Cc2ncc3c(n2)CCNCC3)cc1,,inactive
C[C@@H]1O[C@@H](O[C@H]2[C@H](O[C@H]3CO[C@@H](O[C@H]4CC[C@@]5(C)C(CC[C@]6(C)C5CC[C@]57OC[C@@]8(CC[C@](C)(CO)CC85)[C@H](O)C[C@]76C)C4(C)C)[C@H](O[C@@H]4O[C@H](CO)[C@@H](O)[C@H](O)[C@H]4O)[C@H]3O)O[C@H](CO)[C@@H](O)[C@@H]2O)[C@H](O)[C@H](O)[C@H]1O (some centres undefined),26.5% [at 11.5 µM],
COC(=O)C1=CO[C@@H](O[C@@H]2O[C@H](CO[C@@H]3O[C@H](COC(=O)/C=C/c4ccc(O)cc4)[C@@H](O)[C@H](O)[C@H]3O)[C@@H](O)[C@H](O)[C@H]2O)[C@@H]2C(CO)=CC[C@H]12,,inactive
CC1(C)CC[C@]2(C(=O)O)CC[C@]3(C)C(=CCC4[C@@]5(C)C[C@H](O)[C@H](O[C@@H]6OC[C@H](O)[C@H](O)[C@H]6O)[C@@](C)(CO)C5CC[C@]43C)[C@@H]2C1 (some centres undefined),,inactive
CC(C)C(C(=O)N1CCCC1C(=O)O)N(C)C(=O)C(O)Cc1ccccc1 (centres undefined) (H-[PhLac]-[NMeV]-Pro-OH; configuration not given here),,inactive
C[C@@H]1CC[C@]2(C(=O)O[C@@H]3O[C@H](CO)[C@@H](O)[C@H](O)[C@H]3O)CC[C@]3(C)C(=CCC4[C@@]5(C)C[C@@H](O)[C@H](O)C(C)(C)C5CC[C@]43C)C2[C@]1(C)O (some centres undefined),,inactive
C=CC1(C)C=C2C(O)CC3C(C)(C(=O)O)CCCC3(C)C2CC1 (centres undefined),,inactive
CC(=O)[C@@H]1CC[C@]2(C(=O)O)CC[C@]3(C)C(CCC4[C@@]5(C)CC[C@H](O)C(C)(C)C5CC[C@]43C)C12 (some centres undefined),,inactive
CC1(C)CC(=O)N(CCCCN2CCN(c3ncccn3)CC2)C(=O)C1,,inactive
O=C(CCO[C@@H]1O[C@H](CO)[C@@H](O)[C@H](O)[C@H]1O)c1ccc(O)cc1,,inactive
COC(=O)C1(Cc2ccc(O)cc2)OC(=O)C(OC)=C1c1ccc(O)cc1 (centres undefined),,inactive
COc1cc([C@H]2OC[C@]3(OC(C)=O)[C@@H](c4ccc(O[C@@H]5O[C@H](CO)[C@@H](O)[C@H](O)[C@H]5O)c(OC)c4)OC[C@H]23)ccc1O,,inactive
CC(=O)O[C@@H]1[C@@H](OC(=O)/C=C/c2ccccc2)[C@H](C)O[C@@H](O[C@H]2[C@@H]3C=CO[C@@H](O[C@@H]4O[C@H](CO)[C@@H](O)[C@H](O)[C@H]4O)[C@@H]3[C@@]3(CO)O[C@@H]23)[C@@H]1OC(C)=O,,inactive
CC1CCC2(C(=O)OC3OC(CO)C(O)C(O)C3O)CCC3(C(=O)O)C(=CCC4C5(C)CCC(OC6OC(C)C(O)C(O)C6O)C(C)(C)C5CCC43C)C2C1C (centres undefined),,inactive
O=C1N(CC2CCCCN2)CCN1c1ccccc1 (centres undefined),,inactive
Cc1coc2c1CC1OC1(C)CCC1OC1(C)C2 (centres undefined),,inactive
CC(CO[C@@H]1O[C@H](COC(=O)/C=C/c2ccc(O)c(O)c2)[C@@H](O)[C@H](O)[C@H]1O)C1(O)COC(=O)C1 (some centres undefined),,1.84 µM (active)
OCC1OC(Oc2cc(O)c3c(c2)OC(c2ccc(O)cc2)C(O)C3)C(O)C1O (centres undefined),,inactive
CCNC(=O)[C@H]1O[C@H](n2cnc3c(NCC(c4ccccc4)c4ccccc4)nc(C(=O)NCCNC(=O)NC4CCN(c5ccccn5)CC4)nc32)[C@H](O)[C@@H]1O,,inactive
CC1CCCC2OC2C(=O)c2c(O)cc(O)cc2CC(=O)O1 (centres undefined),,8.44 µM (active)
CN1C(=O)N[C@@H](Cc2c[nH]c3c(Cl)cccc23)C1=O,,inactive
CCC(=O)O[C@]1(C(=O)CCl)[C@@H](C)C[C@H]2[C@@H]3C[C@H](F)C4=CC(=O)C=C[C@]4(C)[C@@]3(F)[C@@H](O)C[C@@]21C,,inactive
C[C@@H]1O[C@@H](O[C@H]2[C@H](OC(=O)[C@]34CCC(C)(C)C[C@H]3C3=CCC5[C@@]6(C)CC[C@H](O[C@@H]7O[C@H](CO[C@@H]8OC[C@H](O)[C@H](O)[C@H]8O)[C@@H](O)[C@H](O)[C@H]7O)C(C)(C)C6CC[C@@]5(C)[C@]3(C)C[C@H]4O)OC[C@@H](O)[C@@H]2O)[C@H](O)[C@H](O)[C@H]1O[C@@H]1OC[C@H](O)[C@H](O[C@@H]2OC[C@@H](O)[C@H](O)[C@H]2O)[C@H]1O (some centres undefined),146% [at 11.5 µM],
